From PubChem
RAM inhibit – inhibitors of the yeast RAM network, primary screen, dse1pr::URA3 reporter, 5-FOA selection; S. cerevisiae dse1pr::URA3 reporter, 5-FOA growth OD615, 2 d; analog-sensitive cbk1-as2 kinase mutant strain; inhibition, % at 50 µM; hit rate 1.8% among 190,000;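 active means inhibition above a set limit, 3 SD over mean compound inhibition, cut at about 8.4% in these data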;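 further: inhibition rescues growth on 5-FOA so higher OD means more RAM inhibition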
CHOP inhibitor – inhibitors of CHOP promoter induction, primary screen, cell-based, unfolded protein response, luciferase reporter; AID 2732, 2010; CHO-K1 CHOP-promoter luciferase, tunicamycin-induced, 15-18 h; hit rate 3.8% among 220,000; inhibition, % at 10 µM;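 active means compounds that reduced the stress-induced luciferase reporter signal by more than about 70% of percent inhibition, limit read from the data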
L major viab – Leishmania major promastigote growth inhibition, primary screen. Leishmania major promastigotes, resazurin fluorescence viability. inhibition, % at 10 µM. hit rate 9% among 200,000; in the data active means inhibition above about 50%;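 further: promastigotes grown with compound for 44 hours at 28 °C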
WT yeast gro inh – growth inhibition of WT strain, primary screen, mitochondrial fusion inhibitor project, WT and mutant strains, chemical genetic; mitochondrial fusion phenotypic screen; hit rate 2.1% among 190,000; inhibition, % at 10 µM; in the data active means inhibition above about 58%; tested in S. cerevisiae
Numbers stand for hits; 0 = inactive; - = not tested or not shown. An excerpt weighted towards active compounds, which were near 13% of everything screened.

SMILES | RAM inhibit | CHOP inhibitor | L major viab | WT yeast gro inh
COc1cccc(/C=N/NC(=O)c2cccc([N+](=O)[O-])c2)c1OS(=O)(=O)c1ccccc1 | 0 | 0 | 100 | 0
c1ccc2c(NCC3CCCO3)nc(N3CCOCC3)nc2c1 (centres undefined) | 0 | 0 | 0 | 0
C=C(C(=O)c1ccccc1)C(C)CC(=O)c1ccccc1 (centres undefined) | 0 | 0 | 86 | 0
O=C(O)c1cccc(NC(=O)c2ccc3c(c2)C(=O)N(CC2CCCO2)C3=O)c1 (centres undefined) | 0 | 0 | 0 | 0
O=C(C[N+]1(CC#Cc2ccccc2)CCCCC1)c1ccc(Cl)cc1 | 0 | 0 | 52 | 0
CC1SC(=Nc2ccccc2)N(S(=O)(=O)c2ccccc2)C1=O (centres undefined) | 0 | 0 | 0 | 0
Cc1cccc2nc(-c3ccco3)c(Nc3ccccc3)n12 | 0 | 0 | 0 | 0
O=C(O)CCC(=O)NNc1ccccc1[N+](=O)[O-] | 0 | 0 | 0 | 0
O=[N+]([O-])c1nn(-c2ccccc2)n(O)c1=NCCc1ccccc1 | 0 | 0 | 91 | 0
CNc1nc(Nc2ccc(Br)cc2)nc(N)c1[N+](=O)[O-] | 0 | 0 | 50 | 0
O=C(Nc1ccc(S(=O)(=O)N2CCCC2)cc1)C1COc2ccccc2O1 (centres undefined) | 0 | 0 | 0 | 0
COc1ccc(NS(=O)(=O)c2ccc(S(=O)(=O)N3CCOCC3)cc2)cc1 | 0 | 0 | 0 | 0
CCN1CCN(c2nc(Nc3ccc(C)c(C)c3)nc(N)c2[N+](=O)[O-])CC1 | 0 | 0 | 0 | 0
CCOC(=O)C(=O)NNc1ccc(Cl)cc1 | 0 | 0 | 0 | 0
CCOC(=O)C1(CCOC)CCN(Cc2ccncc2)CC1 | 0 | 0 | 0 | 0
CCOC(=O)Cn1c(=N)n(CCOc2ccc(OC)cc2)c2ccccc21 | 0 | 0 | 0 | 0
O=C(NNC(=O)C1CCN(Cc2cccc(F)c2)CC1)c1cccc(Cl)c1 | 0 | 0 | 64 | 0
CCCCCOc1ccc(CSCCNC(=S)Nc2ccccc2)cc1 | 0 | 0 | 53 | 68
Cc1ccc(CN2CCCC(CO)(Cc3ccccc3C)C2)s1 (centres undefined) | 0 | 0 | 66 | 0
O=C(O)/C=C/c1nc(-c2ccccc2)n2ccccc12 | 0 | 0 | 0 | 0
Cn1c(C(=O)N2CCN(c3ccc(Cl)cc3)CC2)cc2c(=O)[nH]c3ccccc3c21 | 0 | 0 | 0 | 0
COc1ccc(/C=C2\NC(=O)C(C=NCc3ccccc3)=C2O)cc1 | 0 | 0 | 58 | 0
CCOc1cccc2cc(-c3csc(NC(=O)CCC(=O)N4CCC(C)CC4)n3)c(=O)oc12 | 0 | 86 | 0 | 0
O=c1cc(N=Nc2ccc(Cl)cc2)[nH]c(=O)[nH]1 | - | 105 | - | -
O=C(CNC(=O)c1ccc(F)cc1)N/N=C/c1cc(Br)ccc1OCc1ccccc1 | 0 | 0 | 96 | 0
SMILES | RAM inhibit | CHOP inhibitor | L major viab | WT yeast gro inh
CCOC(=O)CSc1nc(C)nc2c1sc1nc(C)c(C(C)=O)c(-c3ccc(OC)cc3)c12 | 0 | 0 | 85 | 0
CCCOc1ccc(S(=O)(=O)NCc2ccc(OC)cc2)cc1 | 0 | 80.3 | 0 | 0
COc1ccc(C(=O)NCC(=O)OCC(=O)Nc2ccc(C)c(S(=O)(=O)N(C)C)c2)cc1OC | - | 0 | - | -
O=C(Nc1ncc(Cc2ccccc2Cl)s1)c1ccc(-c2cccc([N+](=O)[O-])c2)o1 | 0 | 0 | 92 | 0
Cc1ccc(NC2CCCCC2NS(=O)(=O)c2ccc(Cl)cc2)cc1 (centres undefined) | 0 | 90.5 | 0 | 0
O=C1C2C3C=CC(CC3)C2C(=O)N1/N=C/c1c(O)ccc2ccccc12 (centres undefined) | 0 | 72 | 0 | 0
c1cncc(C(c2nnnn2C2CCCC2)N2CCCC2)c1 (centres undefined) | 0 | 0 | 0 | 0
O=C(Nc1cccc(S(=O)(=O)N2CCOCC2)c1)c1ccco1 | 0 | 0 | 93 | -
O=C(Cn1nnc(-c2ccccc2NC(=O)c2cccs2)n1)Nc1ccccc1 | 0 | 80 | 0 | 0
Cc1cc(NC(=O)CSc2nncn2N)no1 | 0 | 0 | 0 | 0
CCn1c(SCC(=O)c2c[nH]c3ccccc23)nc2cc(S(=O)(=O)N3CCOCC3)ccc21 | 0 | 0 | 66 | 0
N#Cc1nc(-c2ccc(F)cc2)oc1NCc1ccco1 | - | 0 | - | -
Cc1cc(C)c2cc(CN(CCCN(C)C)C(=S)NCc3ccccc3)c(=O)[nH]c2c1 | 0 | 0 | 100 | 0
C/C(=N\N1C(=O)c2ccccc2NC1c1ccco1)c1ccccc1O (centres undefined) | 0 | 0 | 90 | 0
CCCNC(=O)OCc1cccnc1Sc1ccc(C)cc1 | 0 | 0 | 0 | 0
COc1ccc(CNC(=O)C/C(C)=N/NC(=O)c2cnccn2)cc1 | 0 | 0 | 0 | 0
CN(C)C(=O)c1nc2ccc(Cl)cn2c1CNCc1ccccc1OC(F)(F)F | 0 | 0 | 0 | 0
O=C(CNC(=O)C(c1ccccc1)c1ccccc1)N/N=C/c1cccnc1 | - | 0 | - | -
CCOc1ccc2oc(C(=O)NC(C)(C)CC)c(C)c2c1 | 0 | 0 | 0 | 0
COc1ccc(CCNCc2ccc(OCc3ccc(Cl)nc3)c(OC)c2)cc1OC | 0 | 0 | 89.9 | 0
C=CCc1cc(C)ccc1OCCOCCn1ccnc1 | 0 | 0 | 96.8 | 0
COc1ccc(OCc2nc3ccccc3n2C(C)C)cc1 | 0 | 0 | 0 | 0
O=C(NCCc1c[nH]c2ccccc12)C1CCN(S(=O)(=O)c2ccccc2F)CC1 | 0 | 0 | 98 | 0
CC(C)C(c1nnnn1C(C)(C)C)N1CCC(Cc2ccccc2)CC1 (centres undefined) | 0 | 0 | 0 | 73
C/C(Cn1nc([N+](=O)[O-])cc1C)=N\NC(=O)COc1ccc(Cl)cc1Cl | 0 | 0 | 0 | 0
SMILES | RAM inhibit | CHOP inhibitor | L major viab | WT yeast gro inh
CCCN(CCC)S(=O)(=O)c1ccc(Cl)c(OC)c1 | 0 | 0 | 0 | 0
CCNc1nc(NCC)nc(SCCOC(=O)Nc2ccccc2)n1 | 0 | 0 | 77 | 0
Cc1cccc(NC(=S)N(CCCN2CCOCC2)C(C)c2cc3ccccc3o2)c1C (centres undefined) | 0 | 0 | 80 | 0
O=c1ccccn1Cc1c(F)cccc1Cl | 0 | 0 | 0 | 0
COc1ccc(C(c2nnnn2C2CCCC2)N2CCN(c3ccccc3)CC2)cc1 (centres undefined) | 0 | 0 | 63 | 0
Cc1ccc(-c2cc(C(=O)OCC(=O)Nc3ncc(C(F)(F)F)cc3Cl)c3ccccc3n2)cc1 | 0 | 83 | 0 | 0
COc1cccc(NC(=S)N(Cc2ccccn2)Cc2ccccc2Cl)c1 | 0 | 0 | 62 | 68
O=C(Nc1ccc(NC(=O)C2CC2)cn1)c1ccccc1Cl | 0 | 0 | 0 | 0
COc1ccc(S(=O)(=O)N(Cc2ccccc2)Cc2nc3ccccc3c(=O)[nH]2)cc1 | 0 | 72 | 0 | 0
COCCN=c1scc(C)n1/N=C/C1CC2C=CC1C2 (centres undefined) | 0 | 0 | 0 | 0
C#CCOCCOCCOCCNc1nc(N2CCOCC2)nc(N2CCN(C(=O)[C@H](CCC(=O)O)n3cc(C(N)[C@H](C)CC)nn3)CC2)n1 (some centres undefined) | 0 | 0 | 0 | 0
CCn1c(NCc2ccc3c(c2)OCO3)nc2ccccc21 | 0 | 0 | 78 | 0
COc1ccc(C2C(C#N)=C(N)Oc3cc4c(cc32)OCO4)cc1 (centres undefined) | 0 | 0 | 96.0 | 0
C#CC[N+]1(CC#Cc2ccccc2)CCCCC1 | 0 | 0 | 0 | 0
